Compound activity deposited in PubChem by National Center for Advancing Translational Sciences (NCATS).
The list is not random: actives were taken first. Their share in the collection is about 0.086%.
MBNL1 CUG block: qHTS Assay for Inhibitors of MBNL1-poly(CUG) RNA binding. TR-FRET MBNL1-His/biotin-(CUG)12 binding, 665/545 ratio. Potency, µM (top dose mostly 57.5 µM), inactives show at the top dose activity change, negative = inhibition, usual class: inhibitors. actives 0.036% (n = 280,000). AID 2675, 2010; active = well fitted inhibition curve with a large enough effect in the signal ratio, with a control signal flat, not every such curve was filed as active; inconclusive = small, poorly fitted or top-dose-only effect, or effect the other way, or a change in a side signal; inactive = no such curve, though single readings can be large or run the other way; the % refers to the signal ratio; also: potency is read from the fitted curve at half-maximal effect; % is scaled to controls: 0 for no effect and ±100 for the full control effect
Target sequence (Q9NR56 whole entry, looked up): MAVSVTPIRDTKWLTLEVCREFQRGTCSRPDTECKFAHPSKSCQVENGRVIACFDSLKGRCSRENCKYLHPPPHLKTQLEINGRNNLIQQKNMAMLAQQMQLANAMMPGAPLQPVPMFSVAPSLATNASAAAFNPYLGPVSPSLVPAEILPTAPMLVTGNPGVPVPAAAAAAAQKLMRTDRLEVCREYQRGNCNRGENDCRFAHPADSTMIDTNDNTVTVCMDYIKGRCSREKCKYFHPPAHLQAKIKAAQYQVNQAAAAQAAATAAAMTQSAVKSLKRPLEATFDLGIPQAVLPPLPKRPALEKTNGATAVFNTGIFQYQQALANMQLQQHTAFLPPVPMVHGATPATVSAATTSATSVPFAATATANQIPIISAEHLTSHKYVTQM
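Compound titration spanned 92 nM–58 uM against the MBNL1-His/biotin-(CUG)12 complex. After 60 min at room temperature with 5 nM streptavidin-XL665 and 0.055 ng/ul terbium anti-His, ratiometric 665/545 nm emission (Ex 340 nm) normalized to controls.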
TCR act: Activators of T cell receptors: qHTS campaign | primary human leukocytes, anti-CD3, IL-2 HTRF, 48 h | Potency, µM (highest dose often 9.22 µM), inactives show at the top dose activation of IL-2 secretion, most hits filed as activators | 330,000 tested, under 10 active; also: % of control where 0% means no effect
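TCR engagement came from a-CD3 beads alone, with compounds added to primary human leukocytes for 48 hr. Secreted IL-2 bridged europium cryptate- and d2-labelled anti-IL-2 antibodies, giving FRET emission at 665nm after 320nm excitation.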
Integrin act MD: qHTS for Activators of Integrin-Mediated Alleviation for Muscular Dystrophy. AID 624291, 2012. actives 0.064% (n = 350,000). Potency, µM (titrated, usually from 38.3 µM), inactives show top-dose activation, usual class: activators. alpha7betagal myoblasts, beta-gal FDG fluorescence, 48 h;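 also: potency is read from the fitted curve at half-maximal effect; 100% = response of the positive control SU9516; nearly all actives have a fitted effect of over 60% in size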
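alpha7betagal+/- myoblasts (passage 13, 250/well) treated 48 h at 37C with compounds at 1:260 dilution of DMSO stock. Lysed, then beta-galactosidase activity read as FDG fluorescence (ex 480/em 540) after 30 min, with pre-read for autofluorescence.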
CBFb RUNX1 block: qHTS Assay for Compounds Blocking the Interaction Between CBF-beta and RUNX1 for the Treatment of Acute Myeloid Leukemia; AlphaScreen CBFb-His/RUNX1-biotin binding, biochemical; 230,000 tested, under 10 active; Potency, µM (series often up to 59.8 µM), for the others: top-dose activity, negative = inhibition, hits mostly inhibitors; Runt-related transcription factor 1 (Homo sapiens) + Core-binding factor subunit beta …; AID 1477, 2009; also: % of control where 0% means no effect
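Compounds were screened at multiple concentrations against a preformed CBF-beta(His)/RUNX1(biotin) complex (30 nM of each) for 15 min at room temperature, followed by 90 min with nickel and streptavidin beads and AlphaScreen reading.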
MBNL1-CUG FRET: qHTS Assay for Inhibitors of MBNL1-poly(CUG) RNA binding: Initial hit validation from the primary screen; shares compounds with MBNL1 CUG block; TR-FRET MBNL1-His / biotin-(CUG)12 binding, 60 min; Potency, µM (series often up to 57.6 µM), for inactives: at the highest dose activity change, negative = inhibition, actives largely listed as inhibitors; actives 50% (n = 140)
MBNL1 AlphaScrn: qHTS Assay for Inhibitors of MBNL1-poly(CUG) RNA binding: Initial hit validation in AlphaScreen assay for MBNL1-(CUG)12 binding. shares compounds with MBNL1 CUG block. AlphaScreen MBNL1-His / biotin-(CUG)12 binding. Potency, µM (highest dose often 57.7 µM), for inactives: at the top dose activity, negative = inhibition, hits mostly inhibitors. actives 30% (n = 140). AID 493205, 2011
MBNL1 HTRF CS: qHTS Assay for Inhibitors of MBNL1-poly(CUG) RNA binding: Counterscreen HTRF assay. shares compounds with MBNL1 CUG block. His-Menin/biotin-MLL peptide TR-FRET counterscreen. Potency, µM (top dose mostly 57.6 µM), for inactives: top-dose activity, negative = inhibition, usual class: inhibitors. actives 20% (n = 120)
Starred values were filed as active, the others as inactive; u = inconclusive; x = no result shown; [ ] = another dose, or the depositor's remark. Unless noted, calls follow the shape of the dose curve; as a rule, active = well fitted curve in the direction sought with a large enough effect; inconclusive = small, poorly fitted or top-dose-only effect, or another doubt; inactive = no such curve, though single readings can be large; an effect the other way counts as inactive or inconclusive.

SMILES	MBNL1 CUG block	TCR act	Integrin act MD	CBFb RUNX1 block	MBNL1-CUG FRET	MBNL1 AlphaScrn	MBNL1 HTRF CS
O=C(Nc1cccc2c1CCCC2)c1cc([N+](=O)[O-])cc([N+](=O)[O-])c1	11.2%	0.8%[46.1 µM]	-19.6%	-0.3%	x	x	x
CC1(C)CCC2=C(O1)c1ccccc1C(=O)C2=O	u	x	x	u	u	20µM*	x
COc1cc(C(=O)N/N=C\c2ccccc2)c([N+](=O)[O-])c(OC)c1OC	15.9%	0.7%[46.1 µM]	5.7%	-5.3%	x	x	x
Cc1ccc(/C=c2\sc3n(c2=O)CN(c2ccc(Br)cc2)CN=3)o1	u	5.1%	6.9%	8.0%	x	x	x
CC(=O)c1cccc(NC(=O)Nc2cccnc2)c1	25.1µM*	7.4%[46.1 µM]	u	-9.2%	25.9µM*	1.5%	u
Cc1ccc(-c2cc(-c3ccccc3C)[nH]n2)c(O)c1	20µM*	-7.2%[46.1 µM]	1.1%	-6.2%	4.8%	3.7%	-2.5%
O=C(O)C1Nc2c(O)cccc2C2C=CCC12 (stereo unspecified)	x	2.8%	-44.6%	x	10.3µM*	2.06µM*	5.4%
O=C(/C=C/c1cccs1)Nc1scc(-c2ccccc2)c1C(=O)O	x	-2.7%	-35.2%	-9.5%	20.6µM*	13µM*	9.7%
O=C(c1ccco1)N1CCC(N2CCN(c3ccccc3)CC2)CC1	-9.3%	2.1%	4.5%	10.4%	x	x	x
O=C(O)c1ccc(-c2noc(-c3cccc(C(F)(F)F)c3)n2)cc1	x	9.1%	x	x	x	x	x
O=C(Nc1cc(C(=O)Nc2ccc(S(=O)(=O)O)cc2S(=O)(=O)O)cc(C(=O)Nc2ccc(S(=O)(=O)O)cc2S(=O)(=O)O)c1)Nc1cc(C(=O)Nc2ccc(S(=O)(=O)O)cc2S(=O)(=O)O)cc(C(=O)Nc2ccc(S(=O)(=O)O)cc2S(=O)(=O)O)c1	x	x	x	1.3%	20µM*	28.2µM*	x
N#Cc1c(N2CCCC2)nc(N)c2c(N)nc(N3CCCC3)cc12	x	-5.3%	-14.3%	u	5.17µM*	0.651µM*	21.8%
O=C(/C=C/c1cccs1)Nc1nc(-c2ccccc2)cs1	1.3%	-4.1%	-3.5%[7.66 µM]	25.0%	x	x	x
CCOCCCNC(=O)CCCn1nc(C)n2c(cc3sccc32)c1=O	7.7%	-1.2%	20.5%	0.1%	x	x	x
C/C1=C2N=C(/C=C3N=C(/C(C)=C4\[N-]C(C)(C5N=C1C(C)(CCC(=O)NCC(C)OP(=O)([O-])O[C@H]1C(O)C(n6cnc7cc(C)c(C)cc76)O[C@@H]1CO)C5CC(N)=O)C(C)(CC(N)=O)C4CCC(N)=O)C(C)(CC(N)=O)C\3CCC(N)=O)C(C)(C)C/2CCC(N)=O.[CH2-]C1OC(n2cnc3c(N)ncnc32)C(O)C1O.[Co] (stereo partly specified)	x	x	x	-12.9%	0.116µM*	5.17µM*	x
COc1cc2c(C#N)c(N3CCCC3)nc(N)c2c(N)n1	u	2.6%	22.4%	11.2%	x	x	x
COc1ccc(NC(=O)C2CCCN2C(=O)NCc2ccccc2)c(OC)c1 (stereo unspecified)	2.0%	x	2.1%	6.2%	x	x	x
O=C(O)C1Nc2c(Cl)cc(Cl)cc2C2C=CCC12 (stereo unspecified)	17.3%	7.0%	5.7%	x	x	x	x
